# Out of some 1,300 compounds screened, about 1,000 (77%) were called active. Roughly 7% stayed inconclusive and do not appear here. Calls come from the whole dose curve; as a rule, active = well fitted inhibition curve with a large enough effect; inconclusive = small, poorly fitted or top-dose-only effect; inactive = no such curve, though single readings can be large or run the other way. The set was probably picked from earlier hits. This is one part of the list.
# Assay: qHTS of small molecules that selectively kill Giardia lamblia: Hit Validation.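 Note: viability measured as ATP content by luminescence so killing lowers signal; trophozoites exposed to compounds for 48 h anaerobically at 37 °C; nearly all actives have a fitted effect of over 65% in size.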
# Settings: Giardia lamblia trophozoite viability, dose-response; series mostly up to 38.3 µM
# Outline: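 Each well holds 100 Giardia trophozoites and compound. After two days (48 hrs) at 37 deg C in anaerobic conditions, ATP is quantified by luminescence.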
# Potency is the fitted concentration of half-maximal effect.
row,Structure (SMILES),Potency
1,O=[N+]([O-])c1ccc(N2CCN(CCO)CC2)c2ncccc12,1.45 µM (active)
2,COc1ccc(OC)c(NC(=O)N2CCc3ccccc3C2)c1,inactive
3,Cc1ccc(-c2cnc3cc(C)nn3c2)cc1,5.79 µM (active)
4,COc1ccc(C(=O)CC(SCC(NC(C)=O)C(=O)O)c2ccc(Cl)cc2)cc1OC (stereo not drawn),13 µM (active)
5,O=C(Nc1ccc2cn[nH]c2c1)c1ccc(S(=O)(=O)N2CCOCC2)cc1,inactive
6,O=[N+]([O-])c1cnc2ccccn12,2.05 µM (active)
7,O=c1c([N+](=O)[O-])cc(C(F)(F)F)cn1Cc1c(Cl)cccc1Cl,1.3 µM (active)
8,O=C(Nc1csc([N+](=O)[O-])c1)Nc1ccccc1Cl,1.63 µM (active)
9,CCCc1nc2c(=O)n(C)c(=O)nc-2n(C)n1,0.326 µM (active)
10,O=C(CSc1ccc(Cl)cc1)N/N=C/c1ccc([N+](=O)[O-])o1,0.818 µM (active)
11,O=C(Nc1cccc(NC(=O)c2ccc([N+](=O)[O-])o2)c1)c1ccco1,0.729 µM (active)
12,N#C/C(=C\c1ccc(O)c([N+](=O)[O-])c1)C(=O)NCc1ccccc1,3.26 µM (active)
13,CC1CCN(S(=O)(=O)c2cn(C)c(=O)n(C)c2=O)CC1,inactive
14,Cc1ccnc(NC(=O)c2ccc([N+](=O)[O-])s2)c1,3.65 µM (active)
15,O=c1[nH]c2cccnc2n1-c1ccc([N+](=O)[O-])cc1,1.83 µM (active)
16,CN(Cc1cccc(Cl)c1)C(=O)C1CCC(=O)N(C2CC2)C1 (stereo not drawn),inactive
17,Cc1cc(C(=O)COc2cccnc2[N+](=O)[O-])c(C)n1-c1ccccc1F,1.16 µM (active)
18,O=C(COc1cccnc1[N+](=O)[O-])Nc1ccc(F)cc1,5.79 µM (active)
19,CC1(C)CC(N=c2cc(-c3ccccc3)oc3ccc(Cl)cc23)CC(C)(C)N1,0.65 µM (active)
20,O=C(N/N=C/c1ccc([N+](=O)[O-])o1)c1ccc2c(c1)OCO2,0.818 µM (active)
21,COCCNC(=O)/C(C#N)=C/c1ccc(O)c([N+](=O)[O-])c1,4.6 µM (active)
22,Cc1cc(C)cc(OCC(=O)N/N=C/c2ccc([N+](=O)[O-])o2)c1,0.579 µM (active)
23,O=[N+]([O-])c1cc(S(=O)(=O)N2CCOCC2)ccc1NS(=O)(=O)c1ccccc1,1.83 µM (active)
24,O=C(/C=C/c1ccc([N+](=O)[O-])s1)N1CCCCC1,1.45 µM (active)

row,Structure (SMILES),Potency
1,Cc1ccnc(NC(=S)NC(=O)c2cccs2)c1,6.5 µM (active)
2,CC/C=C1/N=C2C(=O)N(C)C(=O)N=C2N(C)N1,0.13 µM (active)
3,CCc1ccc(S(=O)(=O)Nc2ccc(-c3ccc4nnc(C)n4n3)cc2)s1,inactive
4,CCC(C(=O)N1CCOCC1)n1nc(C)n2c(cc3cc(C)ccc32)c1=O (stereo not drawn),inactive
5,COc1ccc(C(=O)c2c(C)oc3cc([N+](=O)[O-])c(O)c([N+](=O)[O-])c23)cc1,1.83 µM (active)
6,O=[n+]1c2c(n([O-])c3cc(Br)ccc31)CCCC2,2.31 µM (active)
7,Cc1onc(-c2ccccc2)c1C(=O)Nc1ncc([N+](=O)[O-])s1,0.579 µM (active)
8,COc1ccc(NS(=O)(=O)c2ccc(S(=O)(=O)N(C)C)cc2)cc1S(N)(=O)=O,inactive
9,O=C(Nc1ccc(O)c2c(=O)cc(-c3ccccc3Cl)oc12)c1ccc(F)cc1,inactive
10,Cc1c(NC(=O)c2ccc([N+](=O)[O-])o2)cccc1-c1nc2ncccc2o1,0.918 µM (active)
11,O=C(CSc1cccc[n+]1[O-])Nc1cc2c(cc1Cl)C(=O)c1ccccc1C2=O,2.9 µM (active)
12,Cc1ccc([N+](=O)[O-])c(C(=O)Nc2cccnc2Cl)c1,inactive
13,CCn1nc(-c2ccccc2C)nc2c(=O)n(C)c(=O)nc1-2,0.103 µM (active)
14,O=C(NC1CCS(=O)(=O)C1)c1ccc(N2CCCCC2)c([N+](=O)[O-])c1 (stereo not drawn),2.31 µM (active)
15,Cc1ccc(-c2ccc(/C=N/N3C(=O)C4C5C=CC(CC5)C4C3=O)o2)c([N+](=O)[O-])c1 (stereo not drawn),inactive
16,Cc1cc(NC(=O)c2ccc3c(c2)OCCO3)no1,1.16 µM (active)
17,CCOC(=O)c1nc(C(=O)NCc2ccc(C)cc2)nc2ccccc12,7.29 µM (active)
18,Cc1ccc(OCC(=O)N(Cc2cccc(Cl)c2)C2CCS(=O)(=O)C2)cc1C (stereo not drawn),inactive
19,O=[N+]([O-])c1ncccc1Oc1nc(-c2cccnc2)nc2ccccc12,2.05 µM (active)
20,O=c1/c(=C/c2ccc(O)c([N+](=O)[O-])c2)sc2nc3ccccc3n12,2.59 µM (active)
21,CCCCc1cc(=O)oc2c(C)c(OCC(=O)NCc3ccccn3)ccc12,inactive
22,O=C(Nc1nc(-c2cccs2)cs1)c1ccc([N+](=O)[O-])o1,0.65 µM (active)
23,N/C(=N\O)c1ccc([N+](=O)[O-])s1,2.9 µM (active)
24,O=C(O)c1cccc(CN2C(=O)S/C(=C/c3ccccc3[N+](=O)[O-])C2=O)c1,inactive

row,Structure (SMILES),Potency
1,Cc1cc(C)nc(N/N=C/c2ccc(Cl)cc2)n1,inactive
2,N#Cc1ccccc1S(=O)(=O)N1CCN(C(=O)c2cn(-c3ccccc3)nc2-c2cccnc2)CC1,6.5 µM (active)
3,Cc1nc(CS(=O)(=O)c2ccc(Cl)cc2)sc1C(=O)O,inactive
4,COC(=O)/C(=C\c1ccc([N+](=O)[O-])o1)NC(=O)c1ccccc1,1.03 µM (active)
5,CCN(CC)C(=O)CSc1nnc2nnc3cc(Cl)ccc3n12,1.3 µM (active)
6,O=C1OC(CN(Cc2ccccc2)Cc2ccccc2)CN1N=Cc1ccc([N+](=O)[O-])o1 (stereo not drawn),0.65 µM (active)
7,NCCCn1c(C(=O)c2ccc(Cl)cc2)c2ccc([N+](=O)[O-])cc2[n+]1[O-],3.26 µM (active)
8,O=[N+]([O-])c1ccc(/C=N/Nc2nc(-c3ccccc3)c3cc(Br)ccc3n2)o1,0.918 µM (active)
9,CCOC(=O)CN1C(=O)S/C(=C/c2cccc([N+](=O)[O-])c2O)C1=O,2.31 µM (active)
10,O=C(COc1cccnc1[N+](=O)[O-])Nc1ncc(Cl)cc1Cl,4.6 µM (active)
11,COc1ccccc1NCCC(=O)OCC(=O)NC1CCCCCC1,inactive
12,CCS(=O)(=O)Nc1cccc(C2=NN(S(=O)(=O)c3ccc(C)cc3)C(c3ccco3)C2)c1 (stereo not drawn),inactive
13,CN(C)c1ccc(C2NC(=O)c3ccccc3N2)cc1 (stereo not drawn),6.5 µM (active)
14,O=C(CN1C(=O)c2ccccc2S1(=O)=O)c1ccc2c(c1)OCCO2,2.9 µM (active)
15,O=C(Nc1ccc(S(=O)(=O)N2CCOCC2)cc1)c1ccc([N+](=O)[O-])o1,1.45 µM (active)
16,O=[N+]([O-])c1[nH]cnc1/C=C/c1ccccc1,1.83 µM (active)
17,Clc1ccc2oc(-c3ccccc3)cc(=NCCCN3CCOCC3)c2c1,0.818 µM (active)
18,COc1ccc(CNc2ccc([N+](=O)[O-])cn2)cc1,7.29 µM (active)
19,Cc1ccc(OCC(=O)N(C)CC(=O)Nc2ccc(Cl)c(C(F)(F)F)c2)c([N+](=O)[O-])n1,5.79 µM (active)
20,CCn1c(C)cc(C(=O)COC(=O)c2ccccc2[N+](=O)[O-])c1C,20.5 µM (active)
21,COc1ccc(OC)c(/C=C/c2ccc3ccccc3n2)c1,inactive
22,CS(=O)(=O)N1CCN(c2ccccc2NC(=O)c2ccc([N+](=O)[O-])o2)CC1,1.3 µM (active)
23,Cn1c(=NC(=O)c2cnccn2)sc2ccccc21,5.79 µM (active)
24,CCCC(=O)NC(=S)NNC(=O)c1ccc([N+](=O)[O-])cc1,0.41 µM (active)

row,Structure (SMILES),Potency
1,COc1ccc2cc3cc(C(=O)Nc4ccccc4N4CCN(C)CC4)oc3nc2c1,2.05 µM (active)
2,COc1ccc(C(=O)NC2CCN(S(=O)(=O)c3ccc(F)cc3)CC2)cc1,inactive
3,COc1ccc(-c2nc3c(=O)n(C)c(=O)nc-3n(C)n2)cc1,0.163 µM (active)
4,Cc1nnc(N/N=C/c2cccs2)[nH]c1=O,inactive
5,COc1ccc(N(Cc2ccccc2)C(=O)OC(C)(C)C)c(C(=O)N(C)OC)c1,inactive
6,COc1cc(NC(=O)c2ccc([N+](=O)[O-])o2)ccc1NC(=O)c1cccs1,0.818 µM (active)
7,CCOC(=O)c1cc([N+](=O)[O-])sc1NC(=O)CC,1.03 µM (active)
8,O=C(CCN1C(=O)c2ccccc2C1=O)Nc1ccccc1C(F)(F)F,inactive
9,Nc1nonc1OCCN1CCN(c2ccc([N+](=O)[O-])c3cccnc23)CC1,1.83 µM (active)
10,FC(F)(F)c1ccc2c(c1)N1CCCC1CN2 (stereo not drawn),1.45 µM (active)
11,NC(=O)C1CCN(c2ncccc2[N+](=O)[O-])CC1,1.16 µM (active)
12,COC(=O)c1sc(NC(=O)COc2cccnc2[N+](=O)[O-])c(C(=O)OC)c1C,4.1 µM (active)
13,Cc1ccc(-c2nnc(NC(=O)c3ccc([N+](=O)[O-])o3)o2)c(C)c1,0.41 µM (active)
14,O=C(O)C1CCN(c2ccc([N+](=O)[O-])cc2[N+](=O)[O-])CC1,1.16 µM (active)
15,CCC(Oc1ccccc1)C(=O)Nc1ncc([N+](=O)[O-])s1 (stereo not drawn),0.103 µM (active)
16,O=C(c1cc(COc2c(F)cccc2F)on1)N1CCc2ccccc2C1,inactive
17,C#CCCOC(=O)Nc1ccccc1,inactive
18,O=C(N/N=C/c1ccc([N+](=O)[O-])o1)c1cn2ccc3ccccc3c2n1,0.918 µM (active)
19,CCn1nnc(NC(=O)c2ccc(C(C)(C)C)cc2)n1,7.29 µM (active)
20,COc1cccc2sc(N3CCN(C(=O)c4ccc([N+](=O)[O-])o4)CC3)nc12,2.05 µM (active)
21,NCCCn1c(C(=O)c2ccc(Cl)cc2)c2ccc(C(F)(F)F)cc2[n+]1[O-],0.41 µM (active)
